Results published in the supplement of paper PMC11732987, “Enantioselective OTUD7B fragment discovery through chemoproteomics screening and high-throughput optimisation” (Communications Chemistry, 2025).

Tests used:
Assay in all cases: log2 ratio of Biotin-Ahx-Ub-VS probe labelling (fragment/DMSO); higher = less target engagement (more negative = stronger competition), active = hit call of the paper (q ≤ 0.05, log2 ratio ≤ -1)
Conditions in all cases: compound concentration: 200 uM; treatment time: 3 h
USP34 = USP34 (UniProt Q70CQ2)
How it was run: (§1)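 HEK293T lysate in Tris/CHAPS/IGEPAL buffer with protease inhibitors (495 µg per sample) was given fragment at 200 µM or vehicle for 3 h, in triplicate. It then received Biotin-Ahx-Ub-VS at 0.5 µM final for 1 h. Labelled DUBs were NeutrAvidin-enriched, digested with LysC and trypsin, and run by diaPASEF LC-MS/MS. Values are average log2 fragment/vehicle ratios by unpaired t-test on global-median-normalised Spectronaut quantities of proteins with ≥2 unique peptides.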

USP36 = molecular target: T1, USP36 (UniProt Q9P275)
T1 sequence (whole entry): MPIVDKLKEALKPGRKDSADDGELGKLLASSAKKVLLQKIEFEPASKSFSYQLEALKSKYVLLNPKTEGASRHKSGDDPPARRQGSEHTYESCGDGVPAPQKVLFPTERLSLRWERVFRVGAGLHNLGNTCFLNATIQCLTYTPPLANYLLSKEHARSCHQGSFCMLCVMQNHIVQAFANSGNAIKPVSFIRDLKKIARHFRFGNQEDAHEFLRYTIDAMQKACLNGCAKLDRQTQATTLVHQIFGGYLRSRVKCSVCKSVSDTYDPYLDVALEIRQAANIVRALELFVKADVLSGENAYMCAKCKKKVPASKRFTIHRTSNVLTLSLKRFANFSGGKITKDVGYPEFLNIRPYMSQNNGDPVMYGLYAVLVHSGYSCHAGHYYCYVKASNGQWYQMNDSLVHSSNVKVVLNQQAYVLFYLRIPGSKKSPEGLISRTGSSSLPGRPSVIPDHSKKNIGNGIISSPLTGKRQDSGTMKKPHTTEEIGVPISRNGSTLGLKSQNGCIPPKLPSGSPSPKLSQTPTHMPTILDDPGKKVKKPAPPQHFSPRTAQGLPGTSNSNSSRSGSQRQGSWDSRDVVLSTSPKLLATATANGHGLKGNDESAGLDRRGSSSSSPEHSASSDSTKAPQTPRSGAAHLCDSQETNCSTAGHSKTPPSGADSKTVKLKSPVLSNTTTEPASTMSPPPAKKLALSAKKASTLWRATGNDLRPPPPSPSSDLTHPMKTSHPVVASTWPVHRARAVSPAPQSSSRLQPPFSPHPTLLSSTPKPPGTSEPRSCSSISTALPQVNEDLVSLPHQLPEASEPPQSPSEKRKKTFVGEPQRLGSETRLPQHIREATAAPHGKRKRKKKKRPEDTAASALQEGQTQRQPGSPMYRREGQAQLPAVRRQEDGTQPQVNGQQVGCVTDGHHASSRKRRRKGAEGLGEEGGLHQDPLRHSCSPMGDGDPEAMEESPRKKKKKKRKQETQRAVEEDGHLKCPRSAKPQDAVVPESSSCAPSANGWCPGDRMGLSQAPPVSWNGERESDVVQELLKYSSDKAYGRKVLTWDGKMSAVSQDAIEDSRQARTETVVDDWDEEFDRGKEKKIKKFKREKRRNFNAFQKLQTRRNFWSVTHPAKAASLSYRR
How it was run: as §1

USP38 = molecular target: T2, USP38 (UniProt Q8NB14)
T2 sequence (whole entry): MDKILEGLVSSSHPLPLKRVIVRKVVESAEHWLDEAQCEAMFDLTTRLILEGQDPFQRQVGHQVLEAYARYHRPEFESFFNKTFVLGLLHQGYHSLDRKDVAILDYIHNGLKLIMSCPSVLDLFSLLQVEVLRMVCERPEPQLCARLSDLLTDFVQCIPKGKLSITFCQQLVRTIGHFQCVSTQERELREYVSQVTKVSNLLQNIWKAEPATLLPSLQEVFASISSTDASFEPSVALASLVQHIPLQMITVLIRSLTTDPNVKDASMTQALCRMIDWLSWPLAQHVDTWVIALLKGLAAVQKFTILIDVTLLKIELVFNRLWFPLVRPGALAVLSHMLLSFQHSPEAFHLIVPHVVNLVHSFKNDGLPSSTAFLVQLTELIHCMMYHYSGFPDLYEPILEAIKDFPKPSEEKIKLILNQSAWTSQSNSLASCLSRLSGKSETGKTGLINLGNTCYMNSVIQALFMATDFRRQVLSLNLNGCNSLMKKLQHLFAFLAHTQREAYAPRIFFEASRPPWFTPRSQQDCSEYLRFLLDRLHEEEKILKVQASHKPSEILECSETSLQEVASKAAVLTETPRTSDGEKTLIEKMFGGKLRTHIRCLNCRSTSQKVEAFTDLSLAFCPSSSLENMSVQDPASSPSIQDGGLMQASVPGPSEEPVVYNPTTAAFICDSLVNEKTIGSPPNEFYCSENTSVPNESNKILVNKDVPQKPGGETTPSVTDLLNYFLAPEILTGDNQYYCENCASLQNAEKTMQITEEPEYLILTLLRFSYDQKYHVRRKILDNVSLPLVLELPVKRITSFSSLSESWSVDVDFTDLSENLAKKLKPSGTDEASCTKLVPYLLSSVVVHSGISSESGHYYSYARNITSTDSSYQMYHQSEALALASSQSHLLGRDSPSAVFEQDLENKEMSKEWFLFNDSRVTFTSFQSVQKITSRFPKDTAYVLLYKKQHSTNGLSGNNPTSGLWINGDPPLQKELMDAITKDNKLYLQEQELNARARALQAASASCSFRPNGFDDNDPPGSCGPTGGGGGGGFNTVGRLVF
How it was run: as §1

USP39 = molecular target: T3, USP39 (UniProt Q53GS9)
T3 sequence (whole entry): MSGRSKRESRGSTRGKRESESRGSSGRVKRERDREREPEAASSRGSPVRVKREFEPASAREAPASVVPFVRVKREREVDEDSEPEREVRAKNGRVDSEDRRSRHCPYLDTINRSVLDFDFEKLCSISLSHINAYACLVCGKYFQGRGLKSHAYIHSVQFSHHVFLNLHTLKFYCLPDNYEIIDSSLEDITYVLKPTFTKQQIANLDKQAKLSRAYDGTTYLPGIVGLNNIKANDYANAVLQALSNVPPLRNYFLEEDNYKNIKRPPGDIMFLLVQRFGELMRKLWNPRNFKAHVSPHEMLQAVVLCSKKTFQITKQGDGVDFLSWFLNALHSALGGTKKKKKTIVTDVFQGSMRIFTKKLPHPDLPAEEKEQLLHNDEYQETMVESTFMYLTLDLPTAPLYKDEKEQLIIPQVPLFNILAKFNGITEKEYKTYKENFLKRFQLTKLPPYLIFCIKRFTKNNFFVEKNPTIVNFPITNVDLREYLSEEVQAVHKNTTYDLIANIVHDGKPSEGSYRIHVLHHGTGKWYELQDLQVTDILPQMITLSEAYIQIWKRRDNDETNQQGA
How it was run: as §1

USP4 = molecular target: T4, USP4 (UniProt Q13107)
T4 sequence (whole entry): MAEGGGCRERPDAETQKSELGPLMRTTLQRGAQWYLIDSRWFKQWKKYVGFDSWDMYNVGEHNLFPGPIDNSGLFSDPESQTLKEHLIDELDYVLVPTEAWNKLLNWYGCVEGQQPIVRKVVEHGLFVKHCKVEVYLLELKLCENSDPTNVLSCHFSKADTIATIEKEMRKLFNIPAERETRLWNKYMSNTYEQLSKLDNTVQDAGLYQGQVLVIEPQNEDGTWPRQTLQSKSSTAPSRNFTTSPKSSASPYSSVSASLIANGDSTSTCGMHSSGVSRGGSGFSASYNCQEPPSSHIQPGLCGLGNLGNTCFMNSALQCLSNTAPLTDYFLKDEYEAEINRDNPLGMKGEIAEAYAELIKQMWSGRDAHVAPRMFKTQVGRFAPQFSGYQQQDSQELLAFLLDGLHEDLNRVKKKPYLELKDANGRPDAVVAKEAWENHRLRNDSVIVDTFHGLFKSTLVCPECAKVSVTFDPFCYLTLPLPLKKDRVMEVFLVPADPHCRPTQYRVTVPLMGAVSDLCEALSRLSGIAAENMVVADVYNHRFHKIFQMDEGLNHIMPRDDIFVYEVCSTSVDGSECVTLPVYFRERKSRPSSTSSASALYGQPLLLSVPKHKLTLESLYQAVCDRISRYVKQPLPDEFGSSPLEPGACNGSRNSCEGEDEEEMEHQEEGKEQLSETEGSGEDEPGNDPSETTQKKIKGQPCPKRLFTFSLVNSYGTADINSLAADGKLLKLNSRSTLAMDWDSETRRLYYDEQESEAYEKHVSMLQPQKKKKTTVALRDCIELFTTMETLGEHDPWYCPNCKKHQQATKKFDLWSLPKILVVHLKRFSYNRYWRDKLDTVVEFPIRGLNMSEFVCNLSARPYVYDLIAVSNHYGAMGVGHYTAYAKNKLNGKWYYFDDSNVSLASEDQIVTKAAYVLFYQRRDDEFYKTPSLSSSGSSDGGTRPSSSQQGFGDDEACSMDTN
How it was run: as §1

Measured: log2 ratio of Biotin-Ahx-Ub-VS probe labelling

Sequence of USP34 (Q70CQ2 whole entry, the tested form may be a part): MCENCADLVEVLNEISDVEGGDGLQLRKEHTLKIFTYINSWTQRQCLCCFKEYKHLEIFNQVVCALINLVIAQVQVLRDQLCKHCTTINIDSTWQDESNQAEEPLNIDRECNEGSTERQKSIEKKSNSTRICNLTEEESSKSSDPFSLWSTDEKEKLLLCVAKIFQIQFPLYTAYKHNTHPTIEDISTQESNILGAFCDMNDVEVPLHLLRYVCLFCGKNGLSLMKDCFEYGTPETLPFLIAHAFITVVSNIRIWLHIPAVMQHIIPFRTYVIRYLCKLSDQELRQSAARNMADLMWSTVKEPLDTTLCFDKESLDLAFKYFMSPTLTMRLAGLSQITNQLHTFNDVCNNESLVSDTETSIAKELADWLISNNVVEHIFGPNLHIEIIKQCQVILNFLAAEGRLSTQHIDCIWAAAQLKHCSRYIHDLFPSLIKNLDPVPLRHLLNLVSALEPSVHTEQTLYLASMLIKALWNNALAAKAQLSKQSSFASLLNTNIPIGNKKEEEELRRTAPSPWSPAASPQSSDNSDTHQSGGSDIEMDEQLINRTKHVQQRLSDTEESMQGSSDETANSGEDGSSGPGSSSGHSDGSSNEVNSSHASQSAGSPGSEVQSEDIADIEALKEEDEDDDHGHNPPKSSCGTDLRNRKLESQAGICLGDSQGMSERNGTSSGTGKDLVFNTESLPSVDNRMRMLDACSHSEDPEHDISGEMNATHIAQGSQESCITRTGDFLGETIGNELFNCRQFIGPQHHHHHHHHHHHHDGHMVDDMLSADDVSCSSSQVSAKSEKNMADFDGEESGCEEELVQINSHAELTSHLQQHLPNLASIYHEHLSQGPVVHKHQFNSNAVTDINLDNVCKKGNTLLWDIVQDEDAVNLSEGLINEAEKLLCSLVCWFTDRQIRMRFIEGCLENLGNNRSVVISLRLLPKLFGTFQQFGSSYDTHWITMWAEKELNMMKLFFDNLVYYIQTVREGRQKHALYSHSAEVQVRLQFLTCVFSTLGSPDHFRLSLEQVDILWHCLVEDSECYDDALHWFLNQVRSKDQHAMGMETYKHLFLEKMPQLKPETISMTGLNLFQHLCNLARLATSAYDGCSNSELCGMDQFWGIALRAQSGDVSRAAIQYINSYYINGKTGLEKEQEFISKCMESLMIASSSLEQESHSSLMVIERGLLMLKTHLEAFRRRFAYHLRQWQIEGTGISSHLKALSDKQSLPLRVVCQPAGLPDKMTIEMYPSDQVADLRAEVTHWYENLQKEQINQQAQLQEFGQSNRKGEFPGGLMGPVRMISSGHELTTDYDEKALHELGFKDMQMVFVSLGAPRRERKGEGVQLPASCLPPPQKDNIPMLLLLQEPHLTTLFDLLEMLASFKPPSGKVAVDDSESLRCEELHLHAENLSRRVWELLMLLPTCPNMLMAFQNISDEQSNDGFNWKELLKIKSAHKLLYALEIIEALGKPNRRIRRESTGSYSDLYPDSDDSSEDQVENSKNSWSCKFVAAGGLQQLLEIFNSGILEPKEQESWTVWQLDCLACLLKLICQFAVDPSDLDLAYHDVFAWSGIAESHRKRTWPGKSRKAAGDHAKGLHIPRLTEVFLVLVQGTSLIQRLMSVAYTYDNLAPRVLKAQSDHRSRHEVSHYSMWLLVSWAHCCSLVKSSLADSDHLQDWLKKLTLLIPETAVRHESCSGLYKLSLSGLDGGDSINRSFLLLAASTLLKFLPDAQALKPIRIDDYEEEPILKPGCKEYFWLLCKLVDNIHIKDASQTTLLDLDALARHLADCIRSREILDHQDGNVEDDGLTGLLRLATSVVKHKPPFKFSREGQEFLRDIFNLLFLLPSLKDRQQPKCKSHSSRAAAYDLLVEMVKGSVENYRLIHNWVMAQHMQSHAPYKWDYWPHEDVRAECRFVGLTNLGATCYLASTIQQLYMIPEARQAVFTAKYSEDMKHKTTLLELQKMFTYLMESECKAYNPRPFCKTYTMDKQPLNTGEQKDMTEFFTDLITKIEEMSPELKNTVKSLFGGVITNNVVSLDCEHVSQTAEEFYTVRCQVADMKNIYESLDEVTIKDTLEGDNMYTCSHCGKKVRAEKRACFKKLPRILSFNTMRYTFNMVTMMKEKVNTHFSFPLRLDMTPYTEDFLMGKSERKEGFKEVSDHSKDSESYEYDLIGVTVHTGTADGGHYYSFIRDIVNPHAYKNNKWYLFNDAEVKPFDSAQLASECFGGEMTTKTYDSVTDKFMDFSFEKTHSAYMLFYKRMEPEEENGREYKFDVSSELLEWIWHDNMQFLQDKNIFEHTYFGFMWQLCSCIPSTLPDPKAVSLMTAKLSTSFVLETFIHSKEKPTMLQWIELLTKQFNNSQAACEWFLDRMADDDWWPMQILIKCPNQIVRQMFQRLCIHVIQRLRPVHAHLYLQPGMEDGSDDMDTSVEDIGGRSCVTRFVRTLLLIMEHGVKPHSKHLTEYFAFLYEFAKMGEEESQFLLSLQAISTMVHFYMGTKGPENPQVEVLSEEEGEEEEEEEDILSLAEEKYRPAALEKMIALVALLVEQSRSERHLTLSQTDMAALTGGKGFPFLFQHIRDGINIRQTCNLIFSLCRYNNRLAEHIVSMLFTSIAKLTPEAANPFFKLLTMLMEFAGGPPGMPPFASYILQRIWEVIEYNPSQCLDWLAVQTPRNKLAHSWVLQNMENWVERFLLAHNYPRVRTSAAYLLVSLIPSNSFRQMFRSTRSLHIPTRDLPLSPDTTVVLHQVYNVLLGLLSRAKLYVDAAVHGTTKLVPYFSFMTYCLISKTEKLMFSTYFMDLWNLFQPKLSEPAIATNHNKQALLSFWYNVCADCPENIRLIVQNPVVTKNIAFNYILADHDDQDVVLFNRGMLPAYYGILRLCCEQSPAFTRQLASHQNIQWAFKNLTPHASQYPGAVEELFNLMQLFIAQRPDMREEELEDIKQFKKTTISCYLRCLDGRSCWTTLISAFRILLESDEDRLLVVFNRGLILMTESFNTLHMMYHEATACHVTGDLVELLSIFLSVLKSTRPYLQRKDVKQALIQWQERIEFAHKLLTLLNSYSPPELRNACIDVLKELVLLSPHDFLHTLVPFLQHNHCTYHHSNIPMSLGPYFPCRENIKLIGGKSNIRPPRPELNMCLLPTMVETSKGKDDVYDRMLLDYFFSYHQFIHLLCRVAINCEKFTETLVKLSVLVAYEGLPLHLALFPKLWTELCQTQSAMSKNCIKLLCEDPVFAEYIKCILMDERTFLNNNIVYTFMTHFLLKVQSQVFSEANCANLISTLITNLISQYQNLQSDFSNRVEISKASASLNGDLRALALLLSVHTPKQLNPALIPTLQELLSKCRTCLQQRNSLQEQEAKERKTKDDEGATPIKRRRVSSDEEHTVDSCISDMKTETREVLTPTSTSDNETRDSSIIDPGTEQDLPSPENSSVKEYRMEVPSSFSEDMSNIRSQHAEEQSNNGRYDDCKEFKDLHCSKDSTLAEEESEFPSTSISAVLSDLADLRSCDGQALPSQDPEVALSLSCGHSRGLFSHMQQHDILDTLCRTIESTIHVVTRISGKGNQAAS

CCN(C(=O)CCl)C1CCCCC1
inactive: USP34 -0.106 | USP36 -0.191 | USP38 0.143 | USP39 0.059 | USP4 0.182
